Vaccinia mCherry: qHTS for Stage-Specific Inhibitors of Vaccinia Orthopoxvirus: mCherry Reporter Primary qHTS | Vaccinia virus mCherry reporter infection, fluorescence | Potency, µM (series often up to 36.5 µM), for inactives: at the top dose activity change, negative = inhibition, most hits filed as inhibitors | hit rate 0.63% among 310,000 | AID 720579, 2013; calls by dose curve; tested in A549 cells; further: nearly all actives have a fitted effect of over 35% in size
HCV inh: qHTS Assay for Inhibitors of Hepatitis C Virus (HCV). Huh7.5.1 HCVcc-Cre infection, luciferase reporter, 44 h. Potency, µM (top dose mostly 41.8 µM), for the others: at the highest dose activity change, negative = inhibition, actives largely listed as inhibitors. hit rate 3.4% among 340,000. AID 651820, 2012; active means well fitted inhibition curve with a large enough effect; inconclusive means small, poorly fitted or top-dose-only effect, or another doubt; inactive means no such curve, though single readings can be large or run the other way
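Antiviral activity was scored by luciferase reporter output from cells infected with HCVcc-Cre (~0.5 moi) in presence of compound, 44 h infection period, cells seeded 1,000/well 4 h prior.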
Vaccinia Venus: qHTS for Stage-Specific Inhibitors of Vaccinia Orthopoxvirus: Venus Reporter Primary qHTS; Vaccinia virus Venus reporter expression, fluorescence; Potency, µM (top dose mostly 36.5 µM), for the others: at the top dose activity change, negative = inhibition, usual class: inhibitors; hit rate 0.46% among 330,000; calls by dose curve; tested in A549 cells; further: nearly all actives have a fitted effect of over 30% in size
Active calls of the source: *; i = inactive; u = inconclusive; x = no result shown; [ ] = remark or other dose. Sampled rows, rich in hits. Any-hit rate of the full collection: about 3.3%. On the % scale 0 is the no-effect control and ±100 the full control effect; potency means the concentration at half of the fitted maximal effect.

SMILES | Vaccinia mCherry | HCV inh | Vaccinia Venus
O=C(c1ccc(Cl)cc1)N1CCCCC1CCN1CCOCC1 (stereo not drawn) | -15% | x | -10%
Cc1cccc(C(C)C)c1NC(=O)C(C)OC(=O)Cn1cnc2c1c(=O)n(C)c(=O)n2C (stereo not drawn) | i | 4% | -10%
O=S(=O)(c1ccc(Br)cc1)N1CCN(c2nc(-c3cccs3)nc3ccccc23)CC1 | -13% | x | -15%
O=C1CCCc2c1[nH]c1c(Br)cccc21 | x | -18% | 11µM*
C=CCn1c(O)c(C(C)=NCc2cc(OC)cc(OC)c2)c(=O)[nH]c1=O | 8.9µM* | u | 5µM*
Cc1nn(Cc2ccc(C(=O)Nc3ccc(C(=O)OC(C)C)cc3)o2)c(C)c1Cl | -6% | u | -28%
O=C(Nc1ccccc1)C1Cc2c(-c3cccc(F)c3)ccnc2O1 (stereo not drawn) | 14% | x | -8%
COc1ccc(OCc2nc(N)nc(Nc3ccccc3OC)n2)cc1 | -2% | 14µM* | 1%
COC(=O)C1CCCCN1Cc1ccc2c(c1)CN(C(=O)c1csc(-c3cccs3)n1)CCO2 (stereo not drawn) | -12% | x | 0%
COc1ccc(OC)c(NC(=O)CSc2nnc(-c3cnccn3)n2C)c1 | -3% | 11% | 1%
COc1ccc(C(=O)N2CCC(C(=O)c3ccc(F)cc3)CC2)cc1 | -26% | -3% | -20%
CCOC(=O)NC(=S)Nc1c(C)n(C)n(-c2ccccc2)c1=O | -4% | 5% | 0%
O=C1CC2(CCCC2)CC(=O)N1CCCCNCC1COc2ccccc2O1 (stereo not drawn) | -20% | x | u
O=C(Nc1ccc(-c2csc(Nc3ccc(Cl)cc3)n2)cc1)c1ccccc1 | i | u | 1%
COc1cc2nc(N3CCCCC3)nc(NC(C)C)c2cc1OC | -19% | x | u
C/C=C(\NNC(C)=O)c1ccc(O)cc1 | -17% | x | -15%
S=C(NCCc1ccccc1)N/N=C/c1cccc(Cl)c1Cl | -16% | -3% | -29%
CC(=O)c1cccc(NC(=O)COC(=O)c2ccc(S(C)(=O)=O)c([N+](=O)[O-])c2)c1 | -10% | 5µM* | -14%
CC1CCN(c2nc3ccc(C(=O)N4CCN(Cc5ccccc5)CC4)cc3s2)CC1 | u | 11µM* | u
Cc1ccc(C)c(CC(=O)N2CCCCC2c2cc(C(=O)Nc3ccc(F)c(Cl)c3)no2)c1 (stereo not drawn) | -8% | x | 3%
COc1ccc(NC(=O)CN2C(=O)CC(c3ccco3)Sc3ccccc32)cc1OC (stereo not drawn) | -11% | x | -6%
O=S(=O)(CCN1CCOCC1)c1ccc(Oc2ccc(S(=O)(=O)CCN3CCOCC3)cc2)cc1 | u | 3.5µM* | 2.2µM*
O=C(Nc1nc(-c2ccccc2)cs1)C1CCCN(S(=O)(=O)c2ccccc2)C1 (stereo not drawn) | u | 5µM* | -23%
COc1ccccc1N1CCN(c2ccc(=O)n(CC(=O)O)n2)CC1 | -2% | x | -4%
CC1CCN(C(=O)c2[nH]cnc2C(=O)N[C@@H](C)C(=O)OCc2ccccc2)CC1 | i | 3.5µM* | -16%
SMILES | Vaccinia mCherry | HCV inh | Vaccinia Venus
CCOC(=O)c1ccccc1NC(=O)c1sc2ncn(CC)c(=O)c2c1C | 4% | x | 1%
COc1cc(OC)c(C(=O)O/N=C(\N)c2ccc(C)cc2)cc1OC | i | 11µM* | -22%
COc1ccc(NC(=O)CSc2ccc(NC(C)=O)cc2)cc1S(=O)(=O)N1CCOCC1 | i | 0% | -1%
CN(C)c1nc(N/N=C/c2ccccc2O)nc(Nc2ccc(F)cc2)n1 | 7.9µM* | u | u
COc1ccc(CN(C)CC2CCCN(CCc3ccc(Cl)cc3)C2)cc1OC (stereo not drawn) | -15% | 10µM* | -13%
CC1NC(=O)c2cc3ccccc3cc2-n2c1nc1ccc(F)cc1c2=O (stereo not drawn) | u | x | -10%
Cc1ccc(C(=O)Nc2ccc(C(=O)O)cc2)cc1S(=O)(=O)N1CCC(C)CC1 | 0% | x | -4%
COc1ccc(CCNc2ncnc3nc[nH]c23)cc1 | u | x | -29%
O=C(CC1C[C@H](C(=O)N2CCCCC2)[C@@]2(CCc3ccccc3)c3[nH]c4ccccc4c3CCN2C1=O)NCCc1ccccn1 (stereo partly drawn) | 10µM* | -7%[8.37 µM] | u
Cc1ccc(C(=O)NC(=S)NNC(=O)c2ccccc2)cc1 | x | -2% | x
CC1(C(=O)NS(=O)(=O)c2ccc(C#N)cc2)CCN1C(=O)c1ccccc1CCc1ccccc1 (stereo not drawn) | 19% | x | -3%
O=C(NCCS(=O)(=O)N1CCCCC1)c1ccccc1 | -8% | 5% | -12%
O=c1c2ccccc2nc(/C=C/c2ccc([N+](=O)[O-])o2)n1-c1ccc(O)cc1 | 3.5µM* | u | -25%
Cc1noc(C)c1-c1ccc(C(=O)NCCc2ccccc2)c2occc12 | -7% | x | -5%
Cc1ccc(C(=O)Nc2cccc(-c3nc(CNC(=O)c4cccc(C)c4C)c(C)o3)c2)s1 | u | x | -24%
NC(=O)c1ccc(N2CCN(S(=O)(=O)c3ccccc3)CC2)c([N+](=O)[O-])c1 | 0% | 2.8µM* | 2%

Compound activity (PubChem)
